Reference: PubChem BioAssay (NCATS)
Inconclusive results are not listed. Active and inactive are the calls of the source. Unless noted, the rule behind the calls is not given here.

What was measured:
[1] = qHTS profiling of the MIPE4 collection as inhibitors of Plasmodium falciparum (3D7) proliferation (AID 743344);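 note: scaled between DMSO vehicle wells and 0.29 µM artemisinin as full inhibition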; settings: P. falciparum 3D7 in erythrocytes, SYBR Green DNA fluorescence, 72 h; at 28.5 µM unless noted
Method in brief: (§1)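 Erythrocytes infected with P. falciparum (0.3% parasitemia, 2.5% hematocrit) incubated with compounds 72 h at 37 C, 5% CO2. Lysis with saponin/Triton buffer containing SYBR Green I, overnight at room temperature in the dark; DNA fluorescence (485/535 nm) normalised to 0.29 uM artemisinin and DMSO.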

[2] = qHTS profiling of the MIPE4 collection as inhibitors of Plasmodium falciparum (DD2) proliferation (AID 743345); settings: P. falciparum Dd2 in erythrocytes, SYBR Green DNA, 72 h; at 28.5 µM unless noted
Method in brief: as §1

[3] = qHTS profiling of the MIPE4 collection as inhibitors of Plasmodium falciparum (DD2) proliferation (Rep 2) (AID 743346); settings: P. falciparum Dd2 in erythrocytes, SYBR Green DNA, 72 h; at 28.5 µM unless noted
Method in brief: as §1

[4] = qHTS profiling of the MIPE4 collection as inhibitors of Plasmodium falciparum (HB3) proliferation (AID 743347);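 note: plate controls were DMSO vehicle wells for no effect and artemisinin wells for full effect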; settings: P. falciparum HB3 in erythrocytes, SYBR Green DNA, 72 h; at 28.5 µM unless noted
Method in brief: as §1

[5] = High-throughput drug toxicity screening in the BPDCN cell line Gen2.2 (AID 1224824); settings: Gen2.2 BPDCN cells; at 45.8 µM (top of the series) unless noted;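 note: cells exposed to compounds for 48 h before reading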
Method in brief: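 Readout is ATP luminescence from Gen2.2 cells after two days of drug exposure in serum-containing medium at 37 °C. Values express percent activity, with vehicle defining full signal and 9.2 uM bortezomib defining zero.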

[6] = High-throughput drug toxicity screening in the BPDCN cell line Cal-1 (AID 1224825); settings: Cal-1 BPDCN cell viability, qHTS; at 45.8 µM (top of the series) unless noted
Method in brief: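 500 Cal-1 cells/well, RPMI + glutamine + 10% FBS (phenol red-free); cpd added by pin tool; 48 h, 37C, 5% CO2; CTG 15 min RT, lumi read. Normalised: DMSO 100%, bortezomib 9.2 uM 0%.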

[7] = qHTS assay for measurement of the activity of small molecule inhibitors on Zika virus induced Caspase-3 activity in human iPSC derived neural progenitor cells (hNPCs) (AID 1224857; active = well fitted inhibition curve with a large enough effect; note: % of control where 0% means no effect; nearly all actives have a fitted effect of over 65% in size)
Method in brief: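 hNPCs seeded 350 cells/well, cultured 16–20 h; compounds added 1 h before ZIKV (2 FFU/cell), 37 C 6 h. Caspase-Glo 3/7 luminescence after 30 min RT; % inhibition from induction scaled to uninfected (0%) and infected (100%) wells.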

[8] = qHTS assay for measurement of the activity of small molecule inhibitors on Zika virus induced Caspase-3 activity in human astrocytoma cells (AID 1224859; active = well fitted inhibition curve with a large enough effect;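 note: plate controls were ZIKV-infected untreated cells for no effect and uninfected cells for full effect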)
Method in brief: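 Luminescence read-out (Caspase-Glo 3/7, 30 min RT) of caspase activity in SNB-19 cells infected 6 h with ZIKV, 2 FFU/cell, after 1 h compound pretreatment; % inhibition from induction normalised to uninfected (0%) and infected (100%) wells.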

[9] = qHTS Screen of the MIPE 4.0 Collection Against Ewings Sarcoma (RDES) (AID 1259252; active = well fitted inhibition curve with a large enough effect; note: nearly all actives have a fitted effect of over 35% in size; note: potency is the fitted concentration of half-maximal effect;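 for viability (percent of control): 100% = DMSO-treated cells and 0% = medium-only wells without cells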)
Method in brief: (§2)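 Cells plated in serum-containing RPMI (5% FBS) and treated with compound dilutions for 48 h. Readout luminescent viability; normalization relied on vehicle (no inhibition) and media-only columns (full inhibition).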

[10] = qHTS Screen of the MIPE 4.0 Collection Against Ewings Sarcoma (TC71) (AID 1259253; active = well fitted inhibition curve with a large enough effect; note: nearly all actives have a fitted effect of over 40% in size; note: potency is the fitted concentration of half-maximal effect;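 for viability (% of DMSO): 100% = DMSO-treated cells and 0% = medium-only wells without cells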)
Method in brief: as §2

[11] = qHTS Screen of the MIPE 4.0 Collection Against Ewings Sarcoma (EW8) (AID 1259255; active = well fitted inhibition curve with a large enough effect; note: nearly all actives have a fitted effect of over 35% in size; note: potency is the fitted concentration of half-maximal effect;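 for viability: 100% = DMSO-treated cells and 0% = medium-only wells without cells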)
Method in brief: as §2

SMILES | parasite growth, % of DMSO control [1] | parasite growth remaining, % of DMSO control (lower = more inhibition) [2] | parasite growth, % of control (lower = inhibition) [3] | growth, % of control [4] | cell viability, % of control (lower = more cytotoxic) [5] | viability (% of control) [6] | Potency [7] | Potency [8] | Potency [9] | Potency [10] | Potency [11] | activity change, negative = inhibition [7] | activity change, negative = inhibition [8] | viability (percent of control) [9] | viability (% of DMSO) [10] | viability [11]
CC(=CC(=O)Nc1ccccc1C(=O)O)c1ccc2ccccc2c1 | 383% | 110% | 133% | 674% | 115% | 77.7% | inactive | inactive | 4.18 µM (active) | 13.2 µM (active) | 10.5 µM (active) |  |  |  |  | 
CC(C)C[C@H](NC(=O)[C@@H](NC(=O)c1cccc(-c2ccccc2)n1)[C@@H](C)O)B(O)O | 4.97% | 8.79% | 7.67% | 3.76% | 3.77% | 4.67% | inactive | inactive | 0.059 µM (active) | 0.0743 µM (active) | 0.0372 µM (active) |  |  |  |  | 
CN1C(C(=O)Nc2ccccn2)=C(O)c2sc(Cl)cc2S1(=O)=O | 64.4% | 86.4% | 50.9% | 69.3% | 59.6% | 71.2% | inactive | inactive | 3.32 µM (active) | 3.72 µM (active) | 20.9 µM (active) |  |  |  |  | 
O=C(NC1CC1)c1cccc(-c2ccc3c(NC(=O)C4CC4)n[nH]c3c2)c1 | 35.1% | 96.7% | 59.5% | 63.3% | 224% | 17.8% | inactive | inactive | 1.32 µM (active) | 1.32 µM (active) | 3.72 µM (active) |  |  |  |  | 
N#Cc1c(NC(=O)c2cccc3ccccc23)sc2c1CCCC2 | 69.2% | 81.7% | 90% | 69.7% | 83.4% | 9.83% | inactive | inactive | 0.296 µM (active) | 0.526 µM (active) | 0.469 µM (active) |  |  |  |  | 
C=CCNC1=C2C[C@@H](C)C[C@H](OC)[C@@H](O)[C@@H](C)C=C(C)[C@H](OC(N)=O)[C@@H](OC)C=CC=C(C)C(=O)NC(=CC1=O)C2=O | 5.05% | 7.22% | 9.89% | 4.67% | 6.66% | 5.31% | inactive | inactive | 6.62 µM (active) | 3.72 µM (active) | 10.5 µM (active) |  |  |  |  | 
O=C1NC(O)CCN1[C@@H]1O[C@H](CO)[C@H](O)[C@H]1O (some centres undefined) | 98.9% | 97.8% | 109% | 59.2% | 105% | 115% | inactive | inactive | inactive | inactive | inactive |  |  |  |  | 
COC[C@H](NC(=O)c1cnc(C)s1)C(=O)N[C@@H](COC)C(=O)N[C@@H](Cc1ccccc1)C(=O)[C@@]1(C)CO1 | 5.4% | 7.34% | 12.2% | 5.53% | 0.973% | 3.48% | inactive | inactive | 0.132 µM (active) | 0.296 µM (active) | 0.105 µM (active) |  |  |  |  | 
Cc1nc(NC(=O)N2CCC[C@@H]2C(N)=O)sc1-c1ccnc(C(C)(C)C(F)(F)F)c1 | 13.3% | 36.1% | 24% | 5.19% | 21% | 65.8% | inactive | inactive | 1.48 µM (active) | 11.8 µM (active) | 23.5 µM (active) |  |  |  |  | 
C[C@H](NCc1ccc2c(c1)nc(NC(=O)c1ccc(-c3cn[nH]c3)s1)n2CCc1ccccc1)C(C)(C)C | 5.07% | 4.87% | 13.1% | 10.1% | 9.44% | 2.31% | inactive | inactive | 2.35 µM (active) | 1.48 µM (active) | 2.09 µM (active) |  |  |  |  | 
O=C1CSC(=O)N1C(CCc1ccncc1)COc1ccc(-c2cccc([N+](=O)[O-])c2)cc1 (centres undefined) | 17.8% | 49.4% | 32.8% | 4.69% | 188% | 33% | inactive | inactive | 2.96 µM (active) | 4.69 µM (active) | 13.2 µM (active) |  |  |  |  | 
CC(C)(C)[C@H](NC(=O)c1ccc(N)c(Cl)c1)C(=O)N1CCC[C@@H]1C(=O)N[C@H](C#N)CC(=O)O | 160% [at 3.19 µM] | 110% [at 3.19 µM] | 108% [at 3.19 µM] | 588% [at 3.19 µM] | 14.9% [at 3.51 µM] | 25% [at 3.51 µM] |  |  |  |  |  | 12% [at 4.53 µM] (inactive) | 53% [at 4.53 µM] (inactive) | 112% [at 3.51 µM] (inactive) | 134% [at 3.51 µM] (inactive) | 116% [at 3.51 µM] (inactive)
CC(C)(O)CC[C@@H](O)[C@](C)(O)[C@H]1CC[C@@]2(O)C3=CC(=O)[C@@H]4C[C@@H](O)[C@@H](O)C[C@]4(C)[C@@H]3CC[C@]12C | 385% | 110% | 122% | 674% | 104% | 104% | inactive | inactive | inactive | inactive | inactive |  |  |  |  | 
N#CC(=Cc1ccc(O)c(O)c1)C(=O)NCc1ccccc1 | 42.9% | 87.2% | 51.8% | 48.1% | 70.4% | 45.8% | inactive | inactive | 23.5 µM (active) | 23.5 µM (active) | 18.7 µM (active) |  |  |  |  | 
